# PubChem BioAssay (EPA / NIEHS)
# Activity calls are given as the source filed them. Rule for the calls: active = hit-call score of the fitted dose curve at least 0.9, where 1 is the maximum; inactive = score below 0.9.
# What was measured:
# [1] = APR_HepG2_CellCycleArrest_24hr: Apredica 24-hour HepG2 Assay for Cell Cycle Arrest (AID 2282905); details: imaging, actives raise or lower the signal;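 note: cell cycle arrest scored as ratio of 2N to 4N nuclear DNA content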
# How it was run: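 HepG2 cells were exposed to compounds at 0.39–200 uM (ten concentrations, duplicate) in 0.5% v/v DMSO for 24 hr. After formaldehyde fixation and Triton permeabilization, Hoechst 33342-stained nuclei were imaged at 20x; DNA content was quantified, with bidirectional fitting against DMSO.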
# [2] = APR_HepG2_NuclearSize_24hr: Apredica 24-hour HepG2 Assay for Nuclear Size (AID 2282907); details: high-content imaging, actives raise or lower the signal
# How it was run: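 HepG2 human liver cells were exposed for 24 hr to compounds at 0.39–200 uM (ten concentrations, duplicate) in 0.5% v/v DMSO. They were then formaldehyde-fixed, Triton-permeabilized and Hoechst 33342-stained, and nuclear diameter was imaged at 20x. Bidirectional fits were made against DMSO.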
# [3] = APR_HepG2_CellLoss_24hr: Apredica 24-hour HepG2 Assay for Cell Loss (AID 2282908); details: high-content imaging;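 for AC50: fit in both directions so a hit may be cell loss or gain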
# How it was run: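 Compounds were tested at 0.39–200 uM in duplicate with 0.5% v/v DMSO final. Cells were then fixed in 3.7% formaldehyde, Hoechst 33342 nuclei were imaged at 20x by HCS, and cell number was fitted bidirectionally against DMSO.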
# [4] = APR_HepG2_MicrotubuleCSK_24hr: Apredica 24-hour HepG2 Assay for Microtubule CSK Stabilty (AID 2282909); details: HepG2 microtubule cytoskeleton imaging, actives raise or lower the signal
# How it was run: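 HepG2 cells exposed 24 h to compounds at 0.39–200 uM (duplicate, 0.5% v/v DMSO final), then fixed, permeabilized and immunostained for alpha-tubulin with Hoechst 33342. Cytoskeleton imaged at 20x; bidirectional fit versus DMSO baseline.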
# [5] = APR_HepG2_MitoticArrest_24hr: Apredica 24-hour HepG2 Assay for Mitotic Arrest (AID 2282910); details: high-content imaging, actives raise or lower the signal
# How it was run: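 HepG2 human liver cells were exposed to compounds at 0.39–200 uM (10 concentrations, duplicate) in 0.5% v/v DMSO for 24 hr, then fixed and immunostained for phospho-histone H3 with Hoechst 33342. Mitotic arrest came from HCS fluorescent imaging, fitted bidirectionally against DMSO.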
# [6] = APR_HepG2_MitoMembPot_24hr: Apredica 24-hour HepG2 Assay for Mitochondrial Membrane Potential (AID 2282911); details: imaging, actives raise or lower the signal
# How it was run: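 HepG2, 24 hr dosing, 10 concentrations 0.39–200 uM, 0.5% DMSO final. Live-cell MitoTracker Red CMXRos 250 nM 30 min, then 3.7% formaldehyde fix. HCS fluorescence imaging, 20x; bidirectional fit vs DMSO baseline.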
# [7] = APR_HepG2_MitoMass_24hr: Apredica 24-hour HepG2 Assay for Mitochondrial Mass (AID 2282912); details: high-content imaging, actives raise or lower the signal
# How it was run: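 Human HepG2 liver cells were exposed for 24 hr to compounds at 0.39–200 uM (duplicates, 0.5% v/v DMSO final). They were stained live with 250 nM MitoTracker Red CMXRos for 30 min, fixed in 3.7% formaldehyde, and imaged by HCS fluorescence; signals were fitted bidirectionally against DMSO.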
# [8] = APR_HepG2_CellCycleArrest_72hr: Apredica 72-hour HepG2 Assay for Cell Cycle Arrest (AID 2282914); details: high-content imaging, actives raise or lower the signal
# How it was run: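 HepG2, 72 hr exposure, 10-point 0.39–200 uM, duplicate, 0.5% DMSO final. Fix 3.7% formaldehyde 30 min RT, Triton X-100 0.5%, Hoechst 33342 2 ug/mL. ArrayScan 20x, six fields/well; DNA content per nucleus; bidirectional fit vs DMSO.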
# [9] = APR_HepG2_CellLoss_72hr: Apredica 72-hour HepG2 Assay for Cell Loss (AID 2282915); details: high-content imaging
# How it was run: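 HepG2 cells were exposed for 72 hr to compounds at 0.39–200 uM (ten concentrations, duplicate) in 0.5% v/v final DMSO. Nuclei were stained with Hoechst 33342 after 3.7% formaldehyde fixation, imaged at 20x, and counted; fits bidirectional versus DMSO.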
# [10] = APR_HepG2_P-H2AX_72hr: Apredica 72-hour HepG2 Assay for H2AX Phosphorylation (AID 2282916); details: imaging, actives raise or lower the signal;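 note: phospho-histone H2A.x immunostain intensity per cell marking DNA damage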
# How it was run: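 HepG2 human liver cells were exposed for 72 hr to compounds at 0.39–200 uM (10 concentrations, duplicate per plate) in 0.5% v/v DMSO. Fixed, permeabilized cells were immunolabeled for phospho-histone H2A.x with Hoechst 33342 and imaged by HCS fluorescence; bidirectional fit versus DMSO.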
# [11] = APR_HepG2_MitoMembPot_72hr: Apredica 72-hour HepG2 Assay for Mitochondrial Membrane Potential (AID 2282917); details: imaging, actives raise or lower the signal
# How it was run: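 HepG2 cells exposed 72 h to compounds at 0.39–200 uM (0.5% v/v DMSO, duplicates); MitoTracker Red CMXRos 250 nM loaded 30 min before 3.7% formaldehyde fixation, imaged by HCS fluorescence. Bidirectional fit versus DMSO.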
# [12] = APR_HepG2_MitoticArrest_72hr: Apredica 72-hour HepG2 Assay for Mitotic Arrest (AID 2282918); details: high-content imaging, actives raise or lower the signal
# How it was run: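 HepG2, 72 hr exposure, 0.39–200 uM in duplicate, 0.5% v/v DMSO final. Formaldehyde-fixed, Triton-permeabilized, anti-phospho-histone H3/FITC plus Hoechst. ArrayScan imaging at 20x; curves fit bidirectionally against DMSO baseline.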
# [13] = APR_HepG2_MicrotubuleCSK_72hr: Apredica 72-hour HepG2 Assay for Microtubule CSK Stabilty (AID 2282919); details: HepG2 microtubule cytoskeleton, high-content imaging, actives raise or lower the signal
# How it was run: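 HepG2 human liver cells were dosed for 72 h at ten concentrations from 0.39 to 200 uM in duplicate (0.5% v/v DMSO final). Fixed, permeabilized cells were immunostained for alpha-tubulin (Cy5) with a Hoechst counterstain and imaged at 20x.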
# [14] = APR_HepG2_StressKinase_72hr: Apredica 72-hour HepG2 Assay for Stress Kinase (AID 2282921); details: HepG2 stress kinase (phospho-c-Jun) imaging, actives raise or lower the signal
# How it was run: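 Cells were exposed for 72 h to ten concentrations (0.39–200 uM, duplicate) at 0.5% v/v DMSO final, then fixed with 3.7% formaldehyde, permeabilized and immunostained for phospho-c-Jun (Cy3 secondary) with Hoechst nuclear counterstain.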
# [15] = APR_HepG2_StressKinase_24hr: Apredica 24-hour HepG2 Assay for Stress Kinase (AID 2282922); details: HepG2 stress kinase (phospho-c-Jun) imaging, actives raise or lower the signal
# How it was run: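 HepG2 cells exposed 24 hr to compound at 0.39–200 uM (10 concentrations, duplicate), 0.5% v/v DMSO final. Fixed in 3.7% formaldehyde, permeabilized with Triton X-100, immunolabeled for phospho-c-Jun with Hoechst 33342; HCS fluorescence imaging, bidirectional fit versus DMSO.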
# [16] = APR_HepG2_p53Act_72hr: Apredica 72-hour HepG2 Assay for p53 Activation (AID 2282923); details: high-content imaging, actives raise or lower the signal;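 note: average cellular p53 protein immunofluorescence intensity in HepG2 cells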
# How it was run: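 Cells were dosed for 72 hr with compounds at 0.39–200 uM in duplicate (final DMSO 0.5% v/v), then fixed in 3.7% formaldehyde, permeabilized with Triton X-100 and immunostained for p53 (Cy5) with Hoechst 33342 nuclear counterstain.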
# [17] = APR_HepG2_MitoMass_72hr: Apredica 72-hour HepG2 Assay for Mitochondrial Mass (AID 2282924); details: high-content imaging, actives raise or lower the signal;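 note: MitoTracker Red CMXRos stain intensity per cell imaged as mitochondrial mass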
# How it was run: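 HepG2 cells were exposed for 72 hr to compounds at 0.39–200 uM (ten concentrations, duplicate, 0.5% v/v DMSO final). Live cells were stained with 250 nM MitoTracker Red CMXRos for 30 min, then fixed in 3.7% formaldehyde and imaged by HCS fluorescence.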
# [18] = APR_HepG2_NuclearSize_72hr: Apredica 72-hour HepG2 Assay for Nuclear Size (AID 2282925); details: high-content imaging, actives raise or lower the signal
# How it was run: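 HepG2 cells were exposed to compounds at ten concentrations from 0.39 to 200 uM (duplicate, 0.5% DMSO final) for 72 hr. After fixation in 3.7% formaldehyde, nuclei were stained with Hoechst 33342 (2 ug/mL) and imaged at 20x.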
# [19] = APR_HepG2_P-H2AX_24hr: Apredica 24-hour HepG2 Assay for H2AX Phosphorylation (AID 2282920); details: high-content imaging, actives raise or lower the signal
# How it was run: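 HCS fluorescence imaging of phospho-H2A.x immunostain (with Hoechst 33342 nuclear counterstain) in HepG2 after 24 hr compound exposure; 10 concentrations, 0.39–200 uM, duplicate wells, 0.5% v/v DMSO. Gain or loss of signal fitted relative to DMSO baseline.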
smiles,measurement,setting,value
CNC(=O)Oc1cccc2c1OC(C)(C)C2,outcome,[1],inactive
same,outcome,[2],inactive
same,outcome,[3],inactive
same,outcome,[4],inactive
same,outcome,[5],inactive
same,outcome,[6],inactive
same,outcome,[7],inactive
same,outcome,[8],inactive
same,outcome,[9],inactive
same,outcome,[10],inactive
same,outcome,[11],inactive
same,outcome,[12],inactive
same,outcome,[13],inactive
same,outcome,[14],inactive
same,outcome,[15],inactive
same,outcome,[16],inactive
same,outcome,[17],inactive
same,outcome,[18],inactive
CS(=O)(=O)NC(=O)c1cc(Oc2ccc(C(F)(F)F)cc2Cl)ccc1[N+](=O)[O-],outcome,[1],inactive
same,outcome,[2],inactive
same,outcome,[3],inactive
same,outcome,[4],inactive
same,outcome,[5],inactive
same,outcome,[6],inactive
same,outcome,[7],inactive
same,outcome,[8],inactive
same,outcome,[9],inactive
same,outcome,[10],inactive
same,outcome,[11],inactive
same,outcome,[12],inactive
same,outcome,[13],inactive
same,outcome,[14],inactive
same,outcome,[15],inactive
same,outcome,[16],inactive
same,outcome,[17],inactive
same,outcome,[18],inactive
OCCCl,outcome,[1],inactive
same,outcome,[2],inactive
same,outcome,[3],inactive
same,outcome,[4],inactive
same,outcome,[5],inactive
same,outcome,[6],inactive
same,outcome,[7],inactive
same,outcome,[8],inactive
same,outcome,[9],inactive
same,outcome,[10],inactive
same,outcome,[11],inactive
same,outcome,[12],inactive
same,outcome,[13],inactive
same,outcome,[14],inactive
same,outcome,[15],inactive
same,outcome,[16],inactive
same,outcome,[17],inactive
same,outcome,[18],inactive
CCNS(=O)(=O)C(F)(F)C(F)(F)C(F)(F)C(F)(F)C(F)(F)C(F)(F)C(F)(F)C(F)(F)F,AC50,[1],25.2 µM (active)
same,outcome,[2],inactive
same,AC50,[3],38.9 µM (active)
same,AC50,[4],56 µM (active)
same,AC50,[5],46.3 µM (active)
same,AC50,[6],103 µM (active)
same,outcome,[7],inactive
same,AC50,[8],36.4 µM (active)
same,AC50,[9],81.5 µM (active)
same,AC50,[10],100 µM (active)
same,AC50,[11],91.2 µM (active)
same,AC50,[12],72.5 µM (active)
same,AC50,[13],77.6 µM (active)
same,AC50,[19],68.5 µM (active)
same,AC50,[14],112 µM (active)
same,outcome,[15],inactive
same,outcome,[17],inactive
same,AC50,[18],105 µM (active)
Cn1cc(-c2ccccc2)c(=O)c(-c2cccc(C(F)(F)F)c2)c1,AC50,[1],57.4 µM (active)
same,outcome,[2],inactive
same,outcome,[3],inactive
same,outcome,[4],inactive
same,outcome,[5],inactive
same,outcome,[6],inactive
same,outcome,[7],inactive
same,AC50,[8],107 µM (active)
same,AC50,[9],64.3 µM (active)
same,outcome,[10],inactive
same,outcome,[11],inactive
same,outcome,[12],inactive
same,outcome,[13],inactive
same,outcome,[14],inactive
same,outcome,[15],inactive
same,outcome,[16],inactive
same,outcome,[17],inactive
same,outcome,[18],inactive
Cc1cccc(N)c1N,outcome,[1],inactive
same,outcome,[2],inactive
same,outcome,[3],inactive
same,outcome,[4],inactive
same,outcome,[5],inactive
same,AC50,[6],99.9 µM (active)
same,outcome,[7],inactive
same,AC50,[8],7.98 µM (active)
same,AC50,[9],14.1 µM (active)
same,AC50,[10],56.3 µM (active)
same,outcome,[11],inactive
same,AC50,[12],19.8 µM (active)
same,outcome,[13],inactive
same,outcome,[14],inactive
same,outcome,[15],inactive
same,outcome,[16],inactive
same,outcome,[17],inactive
same,outcome,[18],inactive
CCOC(=O)[C@]1(c2ccccc2)Oc2ccccc2[C@@H]1N,outcome,[1],inactive
same,outcome,[2],inactive
same,AC50,[3],86.7 µM (active)
same,AC50,[4],112 µM (active)
same,AC50,[5],111 µM (active)
same,outcome,[6],inactive
same,AC50,[7],107 µM (active)
same,outcome,[8],inactive
same,AC50,[9],116 µM (active)
same,AC50,[10],112 µM (active)
same,outcome,[11],inactive
same,AC50,[12],90.8 µM (active)
same,outcome,[13],inactive
same,AC50,[14],109 µM (active)
same,outcome,[15],inactive
same,outcome,[17],inactive
same,outcome,[18],inactive
